Assay results published in publication PMC12864922, “TDP-43 directly inhibits mRNA accumulation in neurites through modulation of mRNA stability”.
Over roughly 9,900 sequences, “r (bound/input frequency ratio)” has its median near 0.7; the highest 2% begin near 6.5. Shown is part of a subset that was picked to be rich in the highest values.

B1: ENSMUSG00000031028.420|Tub (ssRNA)
RNA: GGGAGUUCUACAGUCCGACGAUCGCUUCGAUAUCCGCAUGCUAGAAGAGCAGCCUAGUCUGUAAGAGUGCAGGGCAGCUGGAACCUUAGGCAGCUCCUCUGUAUGCUACCGGCUCCACACCCUAACACUCUCCACCCUCUGCUCCAAACCAGUUCUUCUGCAGAGUGGUGAUGUUAGCUUCCCCAGCUCCUCUCCAAGUCUAGCUUUUUCUGUCCUUCUGGCUCCAAGGUGCUCUGUGUCUGUGUGUGUGUGUCUGUCUGUGUGUGUGUGUGUCGAGGAAAGGGCAAUCUGCAAACAAUGAACCUCUUGCGGUCGCACUAGUGUGGAAUUCUCGGGUGUCAAGG
B2: ENSMUSG00000031028.417|Tub (ssRNA)
RNA: GGGAGUUCUACAGUCCGACGAUCGCUUCGAUAUCCGCAUGCUAUGGGUAGCAAAUUGGUGAGAAGAGCAGCCUAGUCUGUAAGAGUGCAGGGCAGCUGGAACCUUAGGCAGCUCCUCUGUAUGCUACCGGCUCCACACCCUAACACUCUCCACCCUCUGCUCCAAACCAGUUCUUCUGCAGAGUGGUGAUGUUAGCUUCCCCAGCUCCUCUCCAAGUCUAGCUUUUUCUGUCCUUCUGGCUCCAAGGUGCUCUGUGUCUGUGUGUGUGUGUCUGUCUGUGUGUGUGUGUGUCGAGGAAAGGGCCUCUUGCGGUCGCACUAGUGUGGAAUUCUCGGGUGUCAAGG
B3: ENSMUSG00000031028.418|Tub (ssRNA)
RNA: GGGAGUUCUACAGUCCGACGAUCGCUUCGAUAUCCGCAUGCUAGCAAAUUGGUGAGAAGAGCAGCCUAGUCUGUAAGAGUGCAGGGCAGCUGGAACCUUAGGCAGCUCCUCUGUAUGCUACCGGCUCCACACCCUAACACUCUCCACCCUCUGCUCCAAACCAGUUCUUCUGCAGAGUGGUGAUGUUAGCUUCCCCAGCUCCUCUCCAAGUCUAGCUUUUUCUGUCCUUCUGGCUCCAAGGUGCUCUGUGUCUGUGUGUGUGUGUCUGUCUGUGUGUGUGUGUGUCGAGGAAAGGGCAAUCUGCUCUUGCGGUCGCACUAGUGUGGAAUUCUCGGGUGUCAAGG
B4: ENSMUSG00000031028.416|Tub (ssRNA)
RNA: GGGAGUUCUACAGUCCGACGAUCGCUUCGAUAUCCGCAUGCUACUUGGCUGGGUAGCAAAUUGGUGAGAAGAGCAGCCUAGUCUGUAAGAGUGCAGGGCAGCUGGAACCUUAGGCAGCUCCUCUGUAUGCUACCGGCUCCACACCCUAACACUCUCCACCCUCUGCUCCAAACCAGUUCUUCUGCAGAGUGGUGAUGUUAGCUUCCCCAGCUCCUCUCCAAGUCUAGCUUUUUCUGUCCUUCUGGCUCCAAGGUGCUCUGUGUCUGUGUGUGUGUGUCUGUCUGUGUGUGUGUGUGUCGAGGACUCUUGCGGUCGCACUAGUGUGGAAUUCUCGGGUGUCAAGG
B5: ENSMUSG00000031028.421|Tub (ssRNA)
RNA: GGGAGUUCUACAGUCCGACGAUCGCUUCGAUAUCCGCAUGCUACAGCCUAGUCUGUAAGAGUGCAGGGCAGCUGGAACCUUAGGCAGCUCCUCUGUAUGCUACCGGCUCCACACCCUAACACUCUCCACCCUCUGCUCCAAACCAGUUCUUCUGCAGAGUGGUGAUGUUAGCUUCCCCAGCUCCUCUCCAAGUCUAGCUUUUUCUGUCCUUCUGGCUCCAAGGUGCUCUGUGUCUGUGUGUGUGUGUCUGUCUGUGUGUGUGUGUGUCGAGGAAAGGGCAAUCUGCAAACAAUGAACAGAAGUCUCUUGCGGUCGCACUAGUGUGGAAUUCUCGGGUGUCAAGG
B6: ENSMUSG00000031028.409|Tub (ssRNA)
RNA: GGGAGUUCUACAGUCCGACGAUCGCUUCGAUAUCCGCAUGCUAACAGGAAGAUCCCUUACCCCUCAUCCCCUCUUCUUUUUGGUCCUUGGCUGGGUAGCAAAUUGGUGAGAAGAGCAGCCUAGUCUGUAAGAGUGCAGGGCAGCUGGAACCUUAGGCAGCUCCUCUGUAUGCUACCGGCUCCACACCCUAACACUCUCCACCCUCUGCUCCAAACCAGUUCUUCUGCAGAGUGGUGAUGUUAGCUUCCCCAGCUCCUCUCCAAGUCUAGCUUUUUCUGUCCUUCUGGCUCCAAGGUGCUCUGUCUCUUGCGGUCGCACUAGUGUGGAAUUCUCGGGUGUCAAGG
B7: ENSMUSG00000031028.419|Tub|64:68;198:202;204:216;222:236 (ssRNA)
RNA: GGGAGUUCUACAGUCCGACGAUCGCUUCGAUAUCCGCAUGCUAUGGUGAGAAGAGCAGCCUAGUCUGUAAGAGUGCAGGGCAGCUGGAACCUUAGGCAGCUCCUCUCAUACCUACCGGCUCCACACCCUAACACUCUCCACCCUCUGCUCCAAACCAGUUCUUCUGCAGAGUGGUGAUGUUAGCUUCCCCAGCUCCUCUCCAAGUCUAGCUUUUUCUGUCCUUCUGGCUCCAAGGUGCUCACACACACACACACACACACUGUCACACACACACACACACGAGGAAAGGGCAAUCUGCAAACACUCUUGCGGUCGCACUAGUGUGGAAUUCUCGGGUGUCAAGG
B8: ENSMUSG00000031028.419|Tub (ssRNA)
RNA: GGGAGUUCUACAGUCCGACGAUCGCUUCGAUAUCCGCAUGCUAUGGUGAGAAGAGCAGCCUAGUCUGUAAGAGUGCAGGGCAGCUGGAACCUUAGGCAGCUCCUCUGUAUGCUACCGGCUCCACACCCUAACACUCUCCACCCUCUGCUCCAAACCAGUUCUUCUGCAGAGUGGUGAUGUUAGCUUCCCCAGCUCCUCUCCAAGUCUAGCUUUUUCUGUCCUUCUGGCUCCAAGGUGCUCUGUGUCUGUGUGUGUGUGUCUGUCUGUGUGUGUGUGUGUCGAGGAAAGGGCAAUCUGCAAACACUCUUGCGGUCGCACUAGUGUGGAAUUCUCGGGUGUCAAGG
B9: ENSMUSG00000031028.418|Tub|70:74;204:208;210:222;228:242 (ssRNA)
RNA: GGGAGUUCUACAGUCCGACGAUCGCUUCGAUAUCCGCAUGCUAGCAAAUUGGUGAGAAGAGCAGCCUAGUCUGUAAGAGUGCAGGGCAGCUGGAACCUUAGGCAGCUCCUCUCAUACCUACCGGCUCCACACCCUAACACUCUCCACCCUCUGCUCCAAACCAGUUCUUCUGCAGAGUGGUGAUGUUAGCUUCCCCAGCUCCUCUCCAAGUCUAGCUUUUUCUGUCCUUCUGGCUCCAAGGUGCUCACACACACACACACACACACUGUCACACACACACACACACGAGGAAAGGGCAAUCUGCUCUUGCGGUCGCACUAGUGUGGAAUUCUCGGGUGUCAAGG
B10: ENSMUSG00000042529.435|Kcnj12|146:150 (ssRNA)
RNA: GGGAGUUCUACAGUCCGACGAUCGCUUCGAUAUCCGCAUGCUAAGAGAGAGAGAGAGAGAGAGAGAGAGAGAGAGAGAGAGAGCUGCACAGGAUGAAGCAGCUGCCCUGAGCCCAUCUGGUGCUGUGCACCUGGUCCUUGUCCAGCCGAGGGCCUGGGGGCAGAAGAACACACCAUAGGGAGGCCCUUCAUACGGUGUCUGCCCUAUGUGAGGUCAUAGAAUGUUAAAUCUAUUUUAAACGGUGAAACUGGAGAAUUUUCAUGUUAUUUUCAAUAAUAGUGGUAUCUAAAGAUGUAGGCAACACUCUUGCGGUCGCACUAGUGUGGAAUUCUCGGGUGUCAAGG
B11: ENSMUSG00000035202.98|Lars2 (ssRNA)
RNA: GGGAGUUCUACAGUCCGACGAUCGCUUCGAUAUCCGCAUGCUAUCCUGCUCAGUACGAGAGGAACCGCAGCUAGCUUGUGUCUCCAGUGUCUUUUACCAUCACAGGCCCUGGCUCUGUGCUACCUCCCUAGAAUACCUGUGGUUCAUCACCUUCAGCUCACACUCCAUUCAGACAAUGCUCACUUAGGCCUACAAGCAAGGGAGAGGCUUAAGCACAAGGUCUUUAAGCUUGAUACUGUGCCUGGUCUCAAUGCCUAGAAAUUCCAACUUAACUGUCGCUAUCAUAAAGGAUUUUAAAUUUUUCUCUUGCGGUCGCACUAGUGUGGAAUUCUCGGGUGUCAAGG
B12: ENSMUSG00000090935.628|Synj2bp (ssRNA)
RNA: GGGAGUUCUACAGUCCGACGAUCGCUUCGAUAUCCGCAUGCUAGUCUUAAACUGAUUAGUAACACUAUGACUUACCCUGAGAUCUAAGUAUUGCUAUAAAGAGACUGAAGAGGAGAGAAUAAAGUAUUUUCCUAGGACUACAUAGUUGGUAAAAGAGAAUCAUGAUUUAAACUCUGGACUAUGGAUGGCAGUAUCAGUAAUAUUCCCUCAUAGCUAGCAGUCCUCAUGCAAGGUCUCUGAACAAAAGCAACGUAUCACCUGCAAAUGCUUGGGUUUCAUCCCAUUCUUAUGGAGUGAGAUGAGCUCUUGCGGUCGCACUAGUGUGGAAUUCUCGGGUGUCAAGG
B13: ENSMUSG00000061578.1408|Ksr2|69:73 (ssRNA)
RNA: GGGAGUUCUACAGUCCGACGAUCGCUUCGAUAUCCGCAUGCUACUCCACGGACCUCAGGCCCACUGUUUUCUCCAUGUCUGUCUGUACUGACUGUUGCAGAAUGAGCUGAUCAUACAUCUUGAUUCUCCAUUUUCCUUCUGGACCACAUGUCUCUUCCUUUUCCUUUUUAGAUCUGUCUUGCUCUCUGUCUCUCUCACUCAUUGCCAACAUGUUGCUGGGAAAGAAUAUUUGAUUUAGAUGCCAAUCAGGAAGGCAAGUAGGAUGGAUGGAUGAGUGAGUGGAUAGGUAGGUAUAUAAAUGGACUCUUGCGGUCGCACUAGUGUGGAAUUCUCGGGUGUCAAGG

Each binder was assayed against TDP-43 (Homo sapiens, UniProt Q13148 1-414) (assay: RNA Bind-n-Seq with designed 260-mer pool; 25 mM Tris-HCl, 150 mM KCl, 3 mM MgCl2, BSA (printed 500 mg/mL), 20 units/mL SUPERase IN; pH not stated; 500 nM RNA pool, 1 h, 4 C; TDP-43 5, 50, 500 nM; high values mean tight binding). Settings: protein: recombinant; tags: SBP (GST cleaved off with PreScission; pGEX-GST-SBP).
TDP-43, sequence (Q13148 whole entry): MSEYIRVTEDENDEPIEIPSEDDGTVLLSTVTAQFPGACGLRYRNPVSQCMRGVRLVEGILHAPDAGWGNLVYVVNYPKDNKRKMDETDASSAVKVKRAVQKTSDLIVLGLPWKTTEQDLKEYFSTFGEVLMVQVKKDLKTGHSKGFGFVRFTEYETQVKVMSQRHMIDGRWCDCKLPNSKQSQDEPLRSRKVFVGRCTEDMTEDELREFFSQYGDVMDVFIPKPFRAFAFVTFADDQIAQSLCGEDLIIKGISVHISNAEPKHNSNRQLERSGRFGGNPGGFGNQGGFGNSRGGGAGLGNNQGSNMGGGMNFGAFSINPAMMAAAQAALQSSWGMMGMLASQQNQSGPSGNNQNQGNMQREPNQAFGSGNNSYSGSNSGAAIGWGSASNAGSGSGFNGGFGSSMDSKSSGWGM
Outline: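 For each oligo, R gives binding as its mapped-read-normalized abundance after pulldown divided by its abundance in input. Bead-captured SBP-tagged TDP-43 (5, 50 or 500 nM) was incubated with 500 nM of an in vitro-transcribed 260-nt 3′ UTR oligo pool for 1 h at 4 °C in 25 mM Tris-HCl, 150 mM KCl, 3 mM MgCl2, BSA and SUPERase IN on streptavidin beads. Washed, biotin-eluted RNA was reverse transcribed, PCR-amplified and sequenced.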
With B1 the binding signal was 7.33 R (bound/input frequency ratio).
B2 was tested, and the binding signal was 6.83 R (bound/input frequency ratio).
B3 was tested, and the binding signal was 7.04 R (bound/input frequency ratio).
For B4, the binding signal was 6.14 R (bound/input frequency ratio).
B5 was tested, and the binding signal was 5.82 R (bound/input frequency ratio).
With B6 the binding signal was 0.927 R (bound/input frequency ratio).
B7 was tested, and the binding signal was 3.42 R (bound/input frequency ratio).
With B8 the binding signal was 5.95 R (bound/input frequency ratio).
With B9 the binding signal was 3.24 R (bound/input frequency ratio).
B10 was tested, and the binding signal was 4.76 R (bound/input frequency ratio).
With B11 the binding signal was 0.339 R (bound/input frequency ratio).
In the case of B12, the binding signal is reported as 0.125 R (bound/input frequency ratio).
With B13 the binding signal was 0.845 R (bound/input frequency ratio).
